# Screening results as filed in PubChem.
# An excerpt weighted towards active compounds, which were near 4.8% of everything screened.
# hcDAF-12 act = activates DAF-12 receptor from parasite H. contortus; HEK293 hcDAF-12 lit1-tk-luc reporter, luminescence; 0% DMSO, 100% Δ7-dafachronic acid; activation, % at 6.8 µM; hit rate 1.4% among 370,000; AID 652067;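 active = activation above the mean of all tested compounds plus 3 SD, cut at about 5.5% in these data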;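 also: 100% = response to 3 µM Δ7-dafachronic acid high control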
# ssDAF-12 act = activates DAF-12 receptor from parasite S. stercoralis; HEK293 ssDAF-12/GRIP1 lit1-tk-luc reporter, luminescence; % of 3 µM dafachronic acid response; activation, % at 6.8 µM; hit rate 1% among 370,000;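 active = activation above the mean over all tested compounds plus 3 SD, cut at about 0.9% in these data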;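 also: 0% = DMSO-only wells and 100% = 3 µM delta7-dafachronic acid wells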
# NR1D1 modulator = modulates human Rev-erb alpha binding to DNA; P20393; Rev-erbα–FITC-DNA binding, fluorescence polarization, 90 min; activity, % at 10 µM; hit rate 0.79% among 370,000; AID 1259318;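 active = activity above about 14%, limit read from the data; passing the limit was not always enough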;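 also: 0% = DMSO wells with 35 nM protein and 100% = DMSO wells with 750 nM protein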
# Target sequence (P20393 whole entry, looked up): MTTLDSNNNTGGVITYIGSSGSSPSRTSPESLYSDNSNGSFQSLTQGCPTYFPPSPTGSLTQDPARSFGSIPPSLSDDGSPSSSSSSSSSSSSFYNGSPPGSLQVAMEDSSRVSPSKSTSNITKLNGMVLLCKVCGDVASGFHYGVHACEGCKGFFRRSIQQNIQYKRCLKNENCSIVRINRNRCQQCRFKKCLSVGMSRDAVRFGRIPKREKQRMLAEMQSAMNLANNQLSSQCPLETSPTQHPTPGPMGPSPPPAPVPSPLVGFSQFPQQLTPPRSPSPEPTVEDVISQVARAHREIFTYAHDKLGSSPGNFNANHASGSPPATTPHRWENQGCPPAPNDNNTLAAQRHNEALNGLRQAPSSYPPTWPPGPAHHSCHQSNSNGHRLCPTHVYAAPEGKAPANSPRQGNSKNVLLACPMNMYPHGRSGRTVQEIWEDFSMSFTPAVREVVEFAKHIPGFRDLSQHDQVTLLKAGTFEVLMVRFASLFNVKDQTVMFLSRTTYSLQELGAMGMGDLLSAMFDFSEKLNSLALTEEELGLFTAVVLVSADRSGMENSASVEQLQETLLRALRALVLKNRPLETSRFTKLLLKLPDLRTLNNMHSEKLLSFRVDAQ
# hgDAF12 agonist = agonists of H. glycines DAF-12 nuclear receptor; HEK293 GAL4-hgDAF12 UAS-luciferase reporter, agonist luminescence; normalized to butyrate control; activation, % at 6.8 µM; hit rate 1.8% among 370,000;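 active = activation above a cutoff set at the mean of all screened compounds plus 3 SD, cut at about 10% in these data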;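 also: 0% = DMSO wells and 100% = sodium butyrate wells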
# DAX1 inh-1 = DAX1 (NR0B1) inhibition, primary screen. HEK293T StAR-luciferase reporter, SF-1/DAX-1 repression relief. hit rate 1.1% among 370,000. AID 652010. inhibition, % at 6.8 µM;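 active = inhibition above the mean over all tested compounds plus 3 SD, cut at about 3.6% in these data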;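 also: 0% = DAX-1 cells with DMSO and 100% = cells lacking DAX-1 with DMSO; higher inhibition means more luminescence from relief of DAX-1 repression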
# DAX1 inh-2 = inhibitors of human orphan nuclear receptor DAX1 (NR0B1); HEK293 Gal4-DAX1 luciferase reporter, luminescence; AID 504766; hit rate 0.99% among 340,000; inhibition, % at 6.75 µM; P51843;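 active = inhibition above the mean over all tested compounds plus 3 SD, cut at about 4.2% in these data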;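 also: 0% = DAX1-transfected cells with DMSO and 100% = empty-vector control cells with DMSO; inhibition shows as a rise in luminescence from relieved DAX1 repression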
# * hit, by the source's call; . = no result given.
SMILES,hcDAF-12 act,ssDAF-12 act,NR1D1 modulator,hgDAF12 agonist,DAX1 inh-1,DAX1 inh-2
COC1=C[C@H](C(=O)NCCNC(C)=O)[C@@]2(C)Cc3ccccc3[C@H]2CC1=O,-2,-1,-2,-4,0,.
COc1ccccc1-c1csc(-n2ncc(C#N)c2N)n1,-3,-2,-16,2,0,0
COc1ccc2ccccc2c1/C=N/Nc1ccc(Cl)c(C(=O)O)c1,0,-1,-2,-2,0,2
CSc1ccccc1NC(=O)COc1ccccc1C,2,1.5*,1,5,2,1
N#Cc1ccc(-c2ccc(Cl)cc2)nc1SCC(=O)c1cccc(Cl)c1,0,-1,5,1,-1,2
C=CCN1[C@H](C)COc2cc(F)ccc2S1(=O)=O,-1,-1,0,2,0,.
CC(=O)OC12CCCN(C1)/C(=C/c1cccc(Cl)c1)C2 (stereo not given),-1,-1,1,1,0,.
CC(=O)Nc1ccc(S(=O)(=O)NCc2ccccn2)cc1,-1,-1,-2,-1,-1,4.3*
CC(C)OCCCNc1ncnc2c1cnn2-c1ccccc1,5,0,-1,12*,3,-1
Cc1cc2ccccc2n1CCNC(=O)c1cccs1,6,1.6*,2,9,2,0
CCC(/C=C1\Sc2ccc(OC)cc2N1CC)=C\c1sc2ccc(OC)cc2[n+]1CCCS(=O)(=O)[O-],-1,5.6*,-1,0,0,0
COc1ccccc1-c1nnc(SCC(=O)N2CCCCC2)o1,2,-1,-1,3,2,0
COC(CNC(=O)[C@H](Cc1ccccc1)NC1(C(=O)NC2CCCCC2)CCCC1)OC,-1,-1,8,-1,.,.
COc1cc(SC)ccc1C(=O)Nc1ccc(C)cc1C,0,0,4,10,2,3
NC(=O)N/N=C/c1cn(-c2ccccc2)nc1-c1cccs1,1,-1,-3,2,2,0
O=C(COC(=O)c1cccc(-n2cnnn2)c1)Nc1c(Cl)cccc1C(F)(F)F,-1,-1,6,-2,3.9*,0
COc1ccc(NCc2cc3cc(OC)ccc3[nH]c2=O)cc1,1,-1,.,0,0,0
COc1ccc(C(=O)N/N=C/c2c[nH]c3ccccc23)cc1,3,0,3,4,0,3
Cc1ccnc(NS(=O)(=O)c2ccc(NC(=O)c3cc(-c4ccccc4)nc4ccccc34)cc2)n1,-1,-1,-2,-2,1,-1
NC(=O)c1ccccc1N/C=C/C(=O)c1ccco1,3,0,-3,9,2,2
CNC[C@@H](O)c1ccc(O)c(O)c1,.,.,2,.,.,.
CN(C)C(=O)c1ccc(-c2n[nH]c(=O)c3ccccc23)cc1,0,-2,4,-1,1,4.8*
O=C(Nc1cccnc1)Nc1cccc([N+](=O)[O-])c1,6.5*,-1,0,2,0,1
N#CC1CCN(C(=O)c2ccc3c(Cl)c4c(nc3c2)CCCC4)CC1,-2,-1,-1,2,4.4*,1
O=C(CNSc1ccc([N+](=O)[O-])cc1[N+](=O)[O-])OCc1ccccc1,0,0,10,0,2,.
SMILES,hcDAF-12 act,ssDAF-12 act,NR1D1 modulator,hgDAF12 agonist,DAX1 inh-1,DAX1 inh-2
CN(CCOc1ccc(Br)cc1)CC(O)c1ccccc1 (stereo not given),0,-1,1,-1,0,1
CCOC(=O)C1CCN(C(=O)c2cc3c(=O)n4ccccc4nc3s2)CC1,6.4*,-1,10,5,2,0
NC(Cc1ccc2nsnc2c1)C(=O)O (stereo not given),-1,2.9*,1,-1,0,2
CCCCn1c(O)c2n(c1=O)Cc1ccccc1N=C2c1ccc(OC)cc1,5.6*,0,-2,4,-1,.
Cc1ccc(-n2c(SC/C=C/c3ccccc3)nnc2-c2ccco2)cc1,-3,-2,1,-1,0,.
Cc1ccc(C)c(NC(=O)c2cccc3c2-c2ccccc2C3=O)c1,0,0,-2,-3,0,.
COc1ccc2c(c1)N[C@@](CCN1C(=O)c3ccccc3C1=O)(c1[nH]c3ccccc3c1CCN1C(=O)c3ccccc3C1=O)C2=O,-1,-1,-2,-4,.,.
O=C(Cn1cc([N+](=O)[O-])cn1)NCCc1nc2ccccc2[nH]1,0,-1,-2,4,1,1
CC(=O)Nc1cc(C(=O)OCC(=O)c2ccccc2)ccc1C,7.0*,0,4,12*,4,0
CCCC/C=C1/[C@H](c2ccccc2)N(C)C2=N[C@H](c3ccccc3)CC(=O)N21,-3,-2,-7,-1,.,.
O=c1[nH]ncn1-c1ccc(Br)cc1,-1,-1,5,-2,0,5.2*
CC1OC(CCc2cccc(Cl)c2)Cc2[nH][nH]c(=O)c21 (stereo not given),4,2.0*,4,7,3,.
O=S(=O)(CC1NCCc2ccccc21)NCCc1ccccc1 (stereo not given),-1,-1,7,0,0,.
CC(C)(C)c1nnc2sc(SCC(=O)c3ccccc3)nn2c1=O,-2,-1,0,0,0,1
CC(C)(C)c1cc(NCCCn2ccnc2)n2ncc(-c3ccccc3)c2n1,2,0,5,12*,1,.
Cc1ccc(-c2nn[nH]n2)cc1,4,1.1*,5,1,0,-1
CC(=O)Nc1ccc(N=Nc2ccc(O)cc2)cc1,4,0,-2,12*,2,2
C=CCN1C(=O)[C@H](CC(=O)NCCCCc2ccccc2)[C@@]2(C(=O)OCC)CCCC=C12,-1,-2,0,-2,-2,.
CCOc1ccccc1C(=O)Nc1ccc(S(=O)(=O)Nc2nccc(C)n2)cc1,6.2*,0,0,-2,0,0
COc1cc(C(=O)Oc2c(OC)cc(C(=S)N3CCOCC3)cc2OC)cc(OC)c1OC,-1,-2,2,-3,0,5.0*
O=C(CSc1ccccc1)Nc1ccc2c(c1)OCO2,1,-1,-5,13*,1,1
O=C(O)CCN1C(=O)/C(=C/c2ccc(F)cc2F)SC1=S,0,1,1,0,.,.
CSc1ccccc1OCc1cc(C(=O)NC(C)Cc2cccc(C)n2)no1 (stereo not given),-4,-2,-4,-2,-2,-1
O=C(Nc1ccc(F)cc1Cl)C1CCCN1S(=O)(=O)c1cccc2cccnc12 (stereo not given),-4,-2,2,1,-2,.
O=C(c1ccco1)n1c(=S)nc2ccccn21,3,0,0,12*,1,2
